Measured values: PubChem BioAssay (NCI)
The panel holds about 83,000 compounds, 20% with a hit somewhere; the sample as a whole holds those more often.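 In brief: 96-well plates, 48 h treatment, single concentration, percent growth endpoint.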 Active and inactive are the calls of the source. Rule for the calls: active = growth percent below 10; inactive = the rest.

Legend:
Experiment in all cases: NCI-60 one-dose screen, 48 h (100 = growth as untreated, 0 = no growth, -100 = all killed)
Conditions in all cases: 10 µM unless noted
SR leukemia = system: SR leukemia
RPMI-8226 leukemia = system: RPMI-8226 leukemia
OVCAR-8 ovarian = system: OVCAR-8 ovarian
OVCAR-5 ovarian = system: OVCAR-5 ovarian
OVCAR-4 ovarian = system: OVCAR-4 ovarian
IGROV1 ovarian = system: IGROV1 ovarian
HS 578T breast = system: HS 578T breast
NCI/ADR-RES ovarian = system: NCI/ADR-RES ovarian
T-47D breast = system: T-47D breast
BT-549 breast = system: BT-549 breast
MDA-MB-435 melanoma = system: MDA-MB-435 melanoma
SW-620 colon = system: SW-620 colon
MCF7 breast = system: MCF7 breast
HCC-2998 colon = system: HCC-2998 colon
KM12 colon = system: KM12 colon
OVCAR-3 ovarian = system: OVCAR-3 ovarian
HCT-116 colon = system: HCT-116 colon
SK-OV-3 ovarian = system: SK-OV-3 ovarian

Measured: growth

COCc1nc(NS(=O)(=O)c2ccc(N)cc2)nc(C)c1Br
inactive: SR leukemia 89.3% | RPMI-8226 leukemia 106% | OVCAR-8 ovarian 110% | OVCAR-5 ovarian 106% | OVCAR-4 ovarian 123% | IGROV1 ovarian 103% | HS 578T breast 112% | NCI/ADR-RES ovarian 104% | T-47D breast 96.1% | BT-549 breast 106% | MDA-MB-435 melanoma 107% | SW-620 colon 103% | MCF7 breast 103% | HCC-2998 colon 97.1% | KM12 colon 107%

CC(C)(C)c1nn(-c2ccccc2)c2c1C(=O)CSC(c1ccccc1Cl)N2 (configuration not stated)
active: SR leukemia -13.8% | NCI/ADR-RES ovarian 0.0963% | MDA-MB-435 melanoma -12.4%
inactive: RPMI-8226 leukemia 42.9% | OVCAR-8 ovarian 35.7% | OVCAR-5 ovarian 46.8% | OVCAR-4 ovarian 72.5% | IGROV1 ovarian 30.3% | OVCAR-3 ovarian 11.3% | HS 578T breast 47.5% | BT-549 breast 44.6% | SW-620 colon 37.1% | MCF7 breast 17.1% | HCT-116 colon 16.2% | HCC-2998 colon 24.9% | KM12 colon 32.5%

Cc1ccc(NC(=O)c2sc3nc4c(cc3c2N)C(=O)CCC4)cc1Cl
inactive: SR leukemia 105% | RPMI-8226 leukemia 105% | OVCAR-8 ovarian 103% | OVCAR-5 ovarian 101% | IGROV1 ovarian 106% | OVCAR-3 ovarian 113% | HS 578T breast 113% | NCI/ADR-RES ovarian 104% | T-47D breast 105% | BT-549 breast 115% | MDA-MB-435 melanoma 99.2% | SW-620 colon 113% | MCF7 breast 102% | HCT-116 colon 105% | HCC-2998 colon 103% | KM12 colon 116%

Cc1c(C(=O)Nc2ccccc2F)sc2c(=O)[nH]cnc12
inactive: SR leukemia 28.5% | RPMI-8226 leukemia 96.7% | OVCAR-8 ovarian 97% | OVCAR-5 ovarian 123% | SK-OV-3 ovarian 97.5% | IGROV1 ovarian 76.4% | OVCAR-3 ovarian 93.7% | HS 578T breast 98.2% | NCI/ADR-RES ovarian 66.2% | BT-549 breast 85.3% | SW-620 colon 76.8% | MCF7 breast 76.9% | HCT-116 colon 88.6% | KM12 colon 61.8%
active: MDA-MB-435 melanoma 6.84%

COc1cc([N+](=O)[O-])cc(OC)c1OC
inactive: SR leukemia 102% | RPMI-8226 leukemia 96% | OVCAR-8 ovarian 109% | OVCAR-5 ovarian 129% | SK-OV-3 ovarian 118% | IGROV1 ovarian 100% | OVCAR-3 ovarian 108% | HS 578T breast 107% | NCI/ADR-RES ovarian 114% | BT-549 breast 108% | MDA-MB-435 melanoma 117% | SW-620 colon 105% | MCF7 breast 96.5% | HCC-2998 colon 107% | KM12 colon 108%

C=CCOc1ccc2c(C)cc(=O)oc2c1
inactive: SR leukemia 128% | RPMI-8226 leukemia 93.8% | OVCAR-8 ovarian 103% | OVCAR-5 ovarian 113% | SK-OV-3 ovarian 117% | IGROV1 ovarian 113% | OVCAR-3 ovarian 105% | NCI/ADR-RES ovarian 104% | T-47D breast 105% | BT-549 breast 109% | MDA-MB-435 melanoma 98.3% | SW-620 colon 109% | MCF7 breast 98.2% | HCT-116 colon 105% | HCC-2998 colon 100% | KM12 colon 105%

CCc1c(C)c2ccc(O)c(-c3cc(-c4ccccc4)c(C#N)c(=O)[nH]3)c2oc1=O
inactive: SR leukemia 95.5% | RPMI-8226 leukemia 81% | OVCAR-8 ovarian 100% | OVCAR-5 ovarian 95.1% | SK-OV-3 ovarian 95.9% | IGROV1 ovarian 101% | OVCAR-3 ovarian 88.8% | HS 578T breast 118% | NCI/ADR-RES ovarian 99.9% | T-47D breast 85.9% | BT-549 breast 113% | MDA-MB-435 melanoma 114% | SW-620 colon 105% | MCF7 breast 84.7% | HCT-116 colon 95.7% | HCC-2998 colon 111% | KM12 colon 96.2%

CC(C)(C)c1cc(C[P+](c2ccccc2)(c2ccccc2)c2ccccc2)cc(C(C)(C)C)c1O
inactive: OVCAR-5 ovarian 20.8% | OVCAR-4 ovarian 16.2% | IGROV1 ovarian 12.1% | OVCAR-3 ovarian 13.8% | HS 578T breast 16.2% | NCI/ADR-RES ovarian 73.2% | SW-620 colon 10.6% | HCC-2998 colon 14.6%
active: SR leukemia -22.3% | RPMI-8226 leukemia -35% | SK-OV-3 ovarian -0.717% | T-47D breast -4.23% | BT-549 breast -0.875% | MDA-MB-435 melanoma -38% | MCF7 breast 3.43% | HCT-116 colon 5.83% | KM12 colon -38.6%

CCOc1cc(/C=N\NC(=O)C[N+](C)(C)C)ccc1O
inactive: SR leukemia 14.3% | RPMI-8226 leukemia 94% | OVCAR-8 ovarian 113% | OVCAR-5 ovarian 101% | SK-OV-3 ovarian 105% | IGROV1 ovarian 118% | OVCAR-3 ovarian 116% | HS 578T breast 117% | NCI/ADR-RES ovarian 103% | T-47D breast 94.1% | BT-549 breast 117% | MDA-MB-435 melanoma 109% | SW-620 colon 110% | MCF7 breast 105% | HCT-116 colon 111% | HCC-2998 colon 104% | KM12 colon 109%

Cc1cc([N+](=O)[O-])c(C)cc1N
inactive: SR leukemia 90.9% | RPMI-8226 leukemia 96.5% | OVCAR-8 ovarian 102% | OVCAR-5 ovarian 116% | SK-OV-3 ovarian 111% | IGROV1 ovarian 96.9% | OVCAR-3 ovarian 104% | HS 578T breast 107% | NCI/ADR-RES ovarian 106% | T-47D breast 111% | BT-549 breast 101% | MDA-MB-435 melanoma 110% | SW-620 colon 104% | MCF7 breast 90.9% | HCT-116 colon 109% | HCC-2998 colon 102% | KM12 colon 107%

C[C@H](NC(=O)c1snnc1C1CC1)c1c(F)cccc1Cl
inactive: SR leukemia 149% | RPMI-8226 leukemia 130% | OVCAR-8 ovarian 104% | OVCAR-5 ovarian 115% | OVCAR-4 ovarian 110% | IGROV1 ovarian 113% | OVCAR-3 ovarian 114% | HS 578T breast 100% | NCI/ADR-RES ovarian 97.8% | T-47D breast 258% | BT-549 breast 139% | MDA-MB-435 melanoma 106% | SW-620 colon 106% | MCF7 breast 98.7% | HCT-116 colon 122% | HCC-2998 colon 95.7% | KM12 colon 114%

CCN(CC)CCNC(=O)C(F)(F)C(F)(F)C(F)(F)F
inactive: SR leukemia 106% | RPMI-8226 leukemia 107% | OVCAR-8 ovarian 114% | OVCAR-5 ovarian 99.2% | OVCAR-4 ovarian 112% | IGROV1 ovarian 138% | OVCAR-3 ovarian 109% | HS 578T breast 96.7% | NCI/ADR-RES ovarian 113% | T-47D breast 110% | BT-549 breast 98.7% | MDA-MB-435 melanoma 109% | SW-620 colon 104% | MCF7 breast 108% | HCT-116 colon 96.2% | HCC-2998 colon 105% | KM12 colon 101%

Cc1cc(-c2ccc(N=Nc3c(S(=O)(=O)O)cc4cc(S(=O)(=O)O)cc(O)c4c3O)c(C)c2)ccc1N=Nc1c(S(=O)(=O)O)cc2cc(S(=O)(=O)O)cc(O)c2c1O
inactive: SR leukemia 148% | RPMI-8226 leukemia 114% | OVCAR-8 ovarian 99.5% | OVCAR-5 ovarian 99.4% | OVCAR-4 ovarian 103% | IGROV1 ovarian 80.6% | OVCAR-3 ovarian 120% | HS 578T breast 78.6% | NCI/ADR-RES ovarian 108% | BT-549 breast 108% | MDA-MB-435 melanoma 103% | SW-620 colon 114% | MCF7 breast 101% | HCT-116 colon 109% | HCC-2998 colon 106% | KM12 colon 114%

COc1ccc(NC(=O)c2sc3c(=O)[nH]c(C(F)(F)F)nc3c2C)cc1
inactive: SR leukemia 106% | RPMI-8226 leukemia 95% | OVCAR-8 ovarian 100% | OVCAR-5 ovarian 116% | SK-OV-3 ovarian 98.5% | IGROV1 ovarian 90% | OVCAR-3 ovarian 112% | HS 578T breast 104% | NCI/ADR-RES ovarian 102% | T-47D breast 89.7% | BT-549 breast 103% | MDA-MB-435 melanoma 103% | SW-620 colon 112% | MCF7 breast 84.3% | HCT-116 colon 100% | HCC-2998 colon 111% | KM12 colon 106%

O=C1CCCN1C(O)CCN(Cc1ccccc1)Cc1ccc(Cl)cc1 (configuration not stated)
inactive: SR leukemia 83% | RPMI-8226 leukemia 98.5% | OVCAR-8 ovarian 96.7% | OVCAR-5 ovarian 99.2% | OVCAR-4 ovarian 103% | IGROV1 ovarian 100% | OVCAR-3 ovarian 108% | HS 578T breast 104% | NCI/ADR-RES ovarian 106% | T-47D breast 99.6% | BT-549 breast 105% | MDA-MB-435 melanoma 103% | SW-620 colon 100% | MCF7 breast 94.1% | HCT-116 colon 96.7% | HCC-2998 colon 108% | KM12 colon 105%

Cc1ccc(C)c2c1SC1=NNC(Oc3ccc(Cl)cc3)=C(C#N)C(=N)N12
inactive: SR leukemia 113% | RPMI-8226 leukemia 98.7% | OVCAR-8 ovarian 108% | OVCAR-5 ovarian 111% | SK-OV-3 ovarian 95.7% | IGROV1 ovarian 87.8% | OVCAR-3 ovarian 110% | HS 578T breast 103% | NCI/ADR-RES ovarian 105% | T-47D breast 84.4% | BT-549 breast 107% | MDA-MB-435 melanoma 113% | SW-620 colon 104% | MCF7 breast 89.5% | HCC-2998 colon 105% | KM12 colon 109%

CCOC(=O)C#Cc1c(C(=O)OCC)nnn1[C@@H]1O[C@H](COC(C)=O)[C@@H](OC(C)=O)[C@H]1OC(C)=O
inactive: SR leukemia 22.8% | RPMI-8226 leukemia 94.8% | OVCAR-8 ovarian 94.1% | OVCAR-5 ovarian 100% | OVCAR-4 ovarian 104% | IGROV1 ovarian 91.5% | HS 578T breast 96.2% | NCI/ADR-RES ovarian 104% | T-47D breast 60.2% | BT-549 breast 111% | MDA-MB-435 melanoma 104% | SW-620 colon 13.6% | MCF7 breast 41.8% | KM12 colon 109%

O=C(Nc1cccc(Cl)c1)Nc1ccccc1Cl
inactive: SR leukemia 82.1% | RPMI-8226 leukemia 55.9% | OVCAR-8 ovarian 87.3% | OVCAR-5 ovarian 115% | SK-OV-3 ovarian 101% | IGROV1 ovarian 85.9% | OVCAR-3 ovarian 78.4% | HS 578T breast 90.7% | NCI/ADR-RES ovarian 80.6% | T-47D breast 81.5% | BT-549 breast 99.2% | MDA-MB-435 melanoma 92.2% | SW-620 colon 89.5% | MCF7 breast 77.8% | HCT-116 colon 90% | HCC-2998 colon 99.8% | KM12 colon 89.9%
